57 molecules from PubChem BioAssay AID1445 (SRMLSC, 2008) can be followed below.

The campaign covered roughly 220,000 compounds. About 910 (0.41%) were called active. This excerpt belongs to a sample that is enriched for actives. Results with a measured potency or affinity are listed apart. Unmarked numbers belong to inactive results.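 The calls were made as follows: active = primary inhibition above the hit cutoff, then over 50% inhibition at one or more dose response concentrations (cut at about 23% in these data, passing the limit was not always enough); inconclusive = conflicting primary data, or primary hits not chosen for dose response; inactive = low primary inhibition, or under 50% at every dose.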

For the assay, the target named is Aminopeptidase N (Plasmodium falciparum (isolate 3D7)) (UniProt O96935). Kind of assay: malaria alanyl aminopeptidase activity blockers – biochemical, fluorogenic H-Leu-NHMec substrate, 1536-well (AID 1445).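 Also: plate controls were DMSO full reaction for no effect and no enzyme background for full effect.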 The note with it: recombinant M1AAP, H-Leu-NHMec fluorogenic kinetic assay; at 30 µM, stronger effect = higher value unless noted.
Chain of Aminopeptidase N (Plasmodium falciparum (isolate 3D7)) (O96935 whole entry, looked up): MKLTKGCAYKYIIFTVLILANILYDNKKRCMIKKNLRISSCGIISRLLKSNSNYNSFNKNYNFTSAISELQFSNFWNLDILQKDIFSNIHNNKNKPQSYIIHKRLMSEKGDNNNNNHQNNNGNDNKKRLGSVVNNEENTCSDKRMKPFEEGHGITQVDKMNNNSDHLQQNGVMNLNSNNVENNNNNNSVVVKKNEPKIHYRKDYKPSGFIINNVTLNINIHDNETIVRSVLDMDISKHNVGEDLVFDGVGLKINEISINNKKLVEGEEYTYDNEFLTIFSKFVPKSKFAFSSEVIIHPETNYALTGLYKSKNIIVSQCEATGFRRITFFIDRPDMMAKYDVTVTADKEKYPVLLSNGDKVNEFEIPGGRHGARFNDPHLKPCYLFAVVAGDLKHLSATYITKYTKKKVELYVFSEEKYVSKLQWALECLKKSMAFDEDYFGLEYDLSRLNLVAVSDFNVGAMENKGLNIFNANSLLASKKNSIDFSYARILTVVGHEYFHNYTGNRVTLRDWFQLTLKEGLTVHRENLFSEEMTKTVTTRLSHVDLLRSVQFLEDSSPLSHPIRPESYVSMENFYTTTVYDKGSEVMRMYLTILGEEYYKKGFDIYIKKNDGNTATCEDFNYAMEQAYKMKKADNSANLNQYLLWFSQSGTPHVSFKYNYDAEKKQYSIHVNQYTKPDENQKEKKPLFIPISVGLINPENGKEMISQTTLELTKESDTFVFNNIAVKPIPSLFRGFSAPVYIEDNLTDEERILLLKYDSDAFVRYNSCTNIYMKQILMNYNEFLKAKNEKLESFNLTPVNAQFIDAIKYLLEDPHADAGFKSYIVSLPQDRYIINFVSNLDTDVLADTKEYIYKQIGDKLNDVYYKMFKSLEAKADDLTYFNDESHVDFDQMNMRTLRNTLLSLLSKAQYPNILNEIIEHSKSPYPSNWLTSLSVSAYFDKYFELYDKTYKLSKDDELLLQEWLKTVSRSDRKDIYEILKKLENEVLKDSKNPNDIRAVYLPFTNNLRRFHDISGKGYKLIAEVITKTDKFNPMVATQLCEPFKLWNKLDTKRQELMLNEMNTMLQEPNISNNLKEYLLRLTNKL
As for `O=[N+]([O-])c1ccc(Cl)cc1N1CCCCC1`, the inhibition was 4.92%.
Then `O=C(CCCN1C(=O)/C(=C/c2ccccc2Cl)SC1=S)NNC(=O)c1cccnc1`, with 2.83%; and `COc1ccc(NC(C)=O)cc1S(=O)(=O)N1CCN(C/C=C/c2ccccc2)CC1`, with 2.09%.
Then `CS(=O)(=O)N(CC(=O)NCc1ccccc1Cl)C1CCCCC1`, with -3.91%.
Then `CCCCN(CCCC)CC(O)CN1C(=O)NC(C)(C)C1=O` (configuration not stated), with -3.19%; and `CCOC(=O)C1=NN(c2ccccc2)C2=NC(C)=C(C(=O)OC)C(c3ccc(C)cc3)N12` (configuration not stated), with 8.08%.
For `CS(=O)(=O)N1CCC(C(=O)NCc2ccc(F)cc2)CC1`, the inhibition is 12.5%.
Then `O=CN1CCN(C(=O)COc2ccc(Cl)cc2Br)CC1`, with 1.29%; and `COc1ccc(C(=O)Nc2cc(=O)n(C)c(=O)n2C)cc1`, with 4.18%; and `COc1ccccc1C(=O)NN1C(=O)/C(=C/c2cccn2C)SC1=S`, with 15.2%.
Then `COc1ccc(C(=O)NC(=S)Nc2ccc(N3CCOCC3)c(Cl)c2)cc1[N+](=O)[O-]`, with 14.5%; and `COc1cccc(C(=O)NCc2ccccc2OC)c1`, with 0.04%.
Then `Cc1nc(SCc2ccccc2C)n[nH]1`, with -7.66%.
Turning to `O=C1N(c2ccccc2)C[C@@H]2C[C@@H](c3cccs3)N3CCC[C@@]123`, the inhibition is 2.6%.
Then `CN1CCN(c2oc(/C=C/c3ccccc3)nc2C#N)CC1`, with 16.3%; and `NC(=O)CSc1nnc(Cc2cccs2)n1C1CCCCC1`, with 0.23%; and `CCCCCCCCCc1nc2sc3c(c2c(=O)n1NC(=O)c1ccc([N+](=O)[O-])cc1)CC(C)(C)OC3`, with 3.87%.
Then `CC(=O)Nc1ccc(S(=O)(=O)Oc2cccc(/C=C3\SC(N)=NC3=O)c2)cc1`, with -0.74%; and `Nc1cc(=O)[nH]c(SCC(=O)Nc2ccccc2-c2ccccc2)n1`, with 2.73%.
Then `CCc1cc2c(CN3CCN(CC)CC3)cc(=O)oc2cc1O`, with -1.87%; and `O=C(COC(=O)Cc1ccc(S(=O)(=O)N2CCOCC2)s1)NCCc1ccccc1`, with 5.27%.
For the molecule `COc1cc(NC(=S)N2CCCC(CO)C2)cc(OC)c1` (configuration not stated), the inhibition was -7.92%.
Then `COC(=O)c1ccc(/C=C2\N=C(SC)SC2=O)cc1`, with 6.81%; and `Cc1cccc(C)c1NC(=O)CN1C(=O)S/C(=C\c2cccn2-c2cccc(C(=O)O)c2)C1=O`, with 8.9%.
`Cc1ccc(OCC(=O)N2CCN(c3nnc(-c4ccc(C)cc4)c4ccccc34)CC2)cc1`: the inhibition is 14.1%.
Then `CC(=O)Nc1ccc(S(=O)(=O)N2CCC(NC(=O)C(Cc3cccn3C)NC(C)=O)CC2)cc1` (configuration not stated), with -2.05%; and `CCN(CC)S(=O)(=O)c1cccc(C(=O)Nc2cccnc2)c1`, with -0.19%.
Regarding `C=CCN1C(=O)N/C(=C/c2ccccc2OCC(=O)Nc2ccc(F)cc2)C1=O`, the inhibition is 6.37%.
Then `Nc1c(C(=O)N2CCOCC2)sc(=S)n1-c1ccccc1`, with 24.9% (active); and `N=c1c(C(=O)NCc2ccc(F)cc2)cc2c(=O)n3ccccc3nc2n1CCCN1CCOCC1`, with 5.69%; and `CCOC(=O)NN1C(=O)c2ccccc2NC1(C)C`, with 13.7%.
Then `Cc1ccc(NC(=O)c2ccccc2NS(=O)(=O)c2ccc(F)cc2)cc1S(=O)(=O)N1CCCCC1`, with 14.4%.
Then `Nc1c(C(=O)N2CCCCC2)sc(=S)n1-c1ccccc1`, with 0.35%; and `COc1ccc(C(=O)NNC(=O)CSc2nnc(-c3cccnc3)n2C)cc1`, with 10.3%.
On to `COC(=O)c1cccc(Nc2nc(-c3cccnc3)nc3ccccc23)c1`, for which the inhibition was 0.67%.
Then `CN(CC(=O)N1CCN(c2ccccn2)CC1)S(=O)(=O)c1cccc2nsnc12`, with 3.43%; and `C=CCNc1ncnc2c1ncn2C1OC(CO)C(O)C1O` (configuration not stated), with -2.12%; and `COc1ccc(NC(=O)C2OC3OC(C)(C)OC3C3OC(C)(C)OC23)cc1` (configuration not stated), with 6.98%.
Then `N#CC1=C(N)OC2=C(C(=O)CCC2)[C@]12C(=O)N(CC(N)=O)c1ccccc12`, with 9.16%; and `Cn1c(SCC(=O)Nc2ccc3c(c2)oc2ccccc23)nnc1-c1ccccc1`, with 25.6% (active); and `Cc1ccccc1-n1c(SC/C(O)=C(\C#N)c2nc3ccccc3[nH]2)nnc1-c1ccncc1`, with 13.8%.
Then `COC(=O)c1sccc1S(=O)(=O)Nc1ccc(S(N)(=O)=O)cc1`, with 2.58%; and `Oc1ccc(N=Nc2n[nH]c(-c3ccc(Br)cc3)n2)cc1`, with 14.1%.
Regarding `O=C1CNC(=O)/C1=C\N1CCN(C(c2ccccc2)c2ccccc2)CC1`, the inhibition was 10.1%.
With `NC(=O)CSc1nnc(-c2cccs2)n1Cc1ccco1`, the inhibition is 8.05%.
Then `COC(=O)N/N=C/c1cc(Br)ccc1O`, with 17.8%; and `Cc1ccc(S(=O)(=O)NCC(=O)N(CC(=O)NCC2CCCO2)C2CCCC2)cc1` (configuration not stated), with 4.45%; and `O=C(Nc1ccc2nc(-c3ccccn3)[nH]c2c1)C1CCCCC1`, with -0.77%.
Then `Cc1ccc(Cl)cc1N1CCN(C(CC(C)C)c2nnnn2CC2CCCO2)CC1` (configuration not stated), with -6.33%; and `CCSc1nnc(NC(=O)CSc2c(Cl)cccc2Cl)s1`, with 4.43%; and `CC(C)c1nc(CNC(=O)CCc2nnc(-c3ccsc3)o2)cs1`, with -9.81%.
Then `Cc1oc(C)c2c(=O)ccc3c(c12)OC(N)=C(C#N)C3c1ccccc1` (configuration not stated), with 12.5%.
Turning to `CCCN(CCC)c1ncnc2c1cnn2-c1ccc(OC)cc1`, the inhibition was 2.75%.
Then `Cn1cc(-c2nnnn2-c2ccc(Cl)cc2)c(=O)c2ccccc21`, with -1.66%.
Then `CCCN(CCC)C(=O)CSc1nc2ccsc2c(=O)n1NC(=O)c1ccccc1`, with 2.56%.
Then `Cc1nn(-c2ccccc2)c(N)c1C1(O)C(=O)N(C)c2ccccc21` (configuration not stated), with 1.69%; and `Cc1cc(C)c(S(=O)(=O)Nn2cnnc2)c(C)c1`, with -1%.
